In PubChem BioAssay (EPA / NIEHS):
Active and inactive are the calls of the source. The calls were made as follows: active = hit-call score of the fitted dose curve at least 0.9, where 1 is the maximum; inactive = score below 0.9.

Each molecule was assayed on Monocyte Chemoattractant Protein-1 (MCP1), CCL2 (gene 6347) (assay: BSK_3C_MCP1: BioMAP Diversity Plus: 3C Assay for Monocyte Chemoattractant Protein-1 (MCP1) Biomarker Activity (AID 2283017)). Conditions: primary human endothelial cells (HUVEC); actives raise or lower the signal.
Method: BSK_3C is a cell-based, multiplexed-readout assay that uses umbilical vein endothelium, a human vascular primary cell, with measurements taken at 24 hours after chemical dosing in a 96-well plate.BSK_3C_MCP1 is an assay component measured in the BSK_3C assay. It measures MCP-1 antibody related to regulation of gene expression using ELISA technology.Data from the assay component BSK_3C_MCP1 was analyzed into 1 assay endpoint. This assay endpoint, BSK_3C_MCP1, was analyzed with bidirectional fitting relative to DMSO as the negative control and baseline of activity. Using a type of binding reporter, gain or loss-of-signal activity can be used to understand changes in the signaling as they relate to the gene CCL2. Furthermore, this assay endpoint can be referred to as a primary readout, because this assay has produced multiple assay endpoints where this one serves a signaling function. To generalize the intended target to other relatable targets, this assay endpoint is annotated to the cytokine intended target family, where the subfamily is chemotactic factor.
The levels of cell surface (or secreted, indicated by the prefix "s") biomarker endpoints were measured by ELISA. Overt cytotoxicity to cells in confluent adherent cultures (all systems other than the BT system) was assessed by measuring total protein levels using sulforhodamine B (SRB) staining in parallel cultures at the time of biomarker measurements, indicated as SRB endpoints. For proliferation assays for adherent cell types, individual cell types are cultured at sub-confluence and relative cell numbers quantified by SRB staining at time points optimized for each system (48 h: 3C and CASM3C systems; 72 h: BT and HDF3CGF systems; 96 h: SAg system). SRB was performed by staining cells with 0.1% SRB after fixation with 10% TCA and reading wells at 560 nm.Viability and proliferation of PBMC (T cells) was quantified by Alamar Blue reduction for the SAg and BT systems. For PBMC viability (referred to as PBMC Cytotoxicity within the assay endpoint names), cells were plated (75,000/well in a 96-well plate) and then chemical samples added for 1 h before addition of activators, SEB and TSST-1 (20 ng/mL final concentration each). Cells were incubated for 90 h. Then, Alamar Blue (20 uL/well) (Invitrogen, Cat DAL1100) was added for 6 h, and the plates were read with a fluorescence microplate reader at 546/580 nm (excitation/emission). For PBMC proliferation, cells were plated and activated as above but incubated for only 16 h prior to addition of Alamar Blue. Plates were read after 6 h.
`CCCCCCCCO` was tested, and the outcome was “inactive”. `Cc1ccc(S(=O)(=O)O)cc1C` was tested, and the outcome was “inactive”. With `O=C1CCCCCN1` the outcome was “inactive”. With `Cn1c(=O)c2c(ncn2C)n(C)c1=O` the outcome was “inactive”. With `COc1cccc(-c2ccc(/C=C\CN3CCCCCC3)cc2Cl)c1` the AC50 was 30.9 µM (active). `CC(C)=CCC/C(C)=C/CO` was tested, and the outcome was “inactive”. `CN(C)c1ccc(N=NS(=O)(=O)O)cc1` was tested, and the outcome was “inactive”. For `COCCOCCOCCOC`, the outcome was “inactive”. `CC(C)c1cccc(C(C)C)c1N1C(=O)c2ccc(O)cc2C1=O` was tested, and the outcome was “inactive”. With `Cc1[nH]cnc1C[C@H]1CCc2c(C)c3ccccc3n2C1=O` the AC50 was 27.5 µM (active). In the case of `CC(C)(O)c1coc(S(=O)(=O)NC(=O)Nc2c3c(cc4c2CCC4)CCC3)c1`, the outcome is reported as “inactive”. For `O=C1OC(=O)C2C3C=CC(C3)C12` (stereo not given), the outcome was “inactive”. For `O=C(NS(=O)(=O)/C=C/c1ccccc1)c1ccc(F)cc1Cl`, the outcome was “inactive”. For `CC[C@H]1CC[C@H](NCc2cc3c(cc2OC)[C@H]2C[C@H]2C(=O)N3C)[C@H](c2ccccc2)N1`, the outcome was “inactive”. For `CCOC(=O)COc1ccc2c(c1)CC(NCC(O)c1cccc(Cl)c1)CC2` (stereo not given), the AC50 was 33.6 µM (active). `Nc1nc2ncc(CNc3ccc(C(=O)N[C@@H](CCC(=O)O)C(=O)O)cc3)nc2c(=O)[nH]1` was tested, and the outcome was “inactive”. In the case of `CCCN(C1CCN(C(=O)C2CCNCC2)CC1)[C@@H]1CCc2ccc(OC)cc2C1`, the outcome is reported as “inactive”. With `Cc1c(-c2cccnc2)c2ccccc2n1CCCCC(=O)O` the outcome was “inactive”. For `CC(=O)OC[C@H]1O[C@@](COC(C)=O)(O[C@H]2O[C@H](COC(C)=O)[C@@H](OC(C)=O)[C@H](OC(C)=O)[C@H]2OC(C)=O)[C@@H](OC(C)=O)[C@@H]1OC(C)=O`, the outcome was “inactive”. For `C=CCCCCCCCCC(=O)O`, the outcome was “inactive”. For `Clc1nc(Cl)c(Cl)c(Cl)c1Cl`, the outcome was “inactive”. In the case of `CN(C)c1ccc(Cc2ccc(N(C)C)cc2)cc1`, the outcome is reported as “inactive”. `CCOCCOCCOCCO` was tested, and the outcome was “inactive”. With `Cc1ccc(C)c(O)c1` the outcome was “inactive”. For `CC(O)CN(CCN(CC(C)O)CC(C)O)CC(C)O` (stereo not given), the outcome was “inactive”. `COC(=O)c1c(Cl)c(Cl)c(C(=O)OC)c(Cl)c1Cl` was tested, and the outcome was “inactive”. `CCNc1ccccc1` was tested, and the outcome was “inactive”. In the case of `CC1=CC(=O)CC(C)(C)C1`, the outcome is reported as “inactive”. With `Oc1ccc2c(c1)-c1ccccc1C2` the outcome was “inactive”. For `O=C(O)c1cc(N=Nc2ccc(S(=O)(=O)Nc3ccccn3)cc2)ccc1O`, the outcome was “inactive”. With `O=C(O)c1cccc(N(Cc2cccnc2)c2ccc(OC(F)F)c(OC(F)F)c2)c1` the outcome was “inactive”. In the case of `Nc1cccc(N)c1`, the outcome is reported as “inactive”. In the case of `CCOC(=O)CC(CC(=O)OCC)(OC(C)=O)C(=O)OCC`, the outcome is reported as “inactive”. In the case of `CC[C@H](C)C(=O)O[C@H]1C[C@@H](C)C=C2C=C[C@H](C)[C@H](CC[C@@H]3C[C@@H](O)CC(=O)O3)[C@H]21`, the AC50 is reported as 24 µM (active). With `CCOC(=O)c1ccc(C2CCC(NC[C@H](O)COc3ccc(O)c(NS(C)(=O)=O)c3)CC2)cc1` (stereo not given in full) the AC50 was 27.9 µM (active). For `Cc1ccc(N)cc1O`, the outcome was “inactive”. `O=C(O)CC(O)C(=O)O` (stereo not given) was tested, and the outcome was “inactive”. For `CCOCCO`, the outcome was “inactive”. With `O=C(OC[C@H]1O[C@@H](OC(=O)c2cc(O)c(O)c(OC(=O)c3cc(O)c(O)c(O)c3)c2)[C@H](OC(=O)c2cc(O)c(O)c(OC(=O)c3cc(O)c(O)c(O)c3)c2)[C@@H](OC(=O)c2cc(O)c(O)c(OC(=O)c3cc(O)c(O)c(O)c3)c2)[C@@H]1OC(=O)c1cc(O)c(O)c(OC(=O)c2cc(O)c(O)c(O)c2)c1)c1cc(O)c(O)c(OC(=O)c2cc(O)c(O)c(O)c2)c1` the AC50 was 9.09 µM (active). With `O=P(OC(CCl)CCl)(OC(CCl)CCl)OC(CCl)CCl` the outcome was “inactive”.
